# From PubChem BioAssay
# SW480 rerep – induces DNA re-replication in SW480 colon adenocarcinoma cells | SW480 DNA re-replication, Hoechst DNA content imaging, 48 h | Potency, µM (doses to about 46.1 µM), for the others: at the top dose re-replication activation, usual class: activators | 340,000 compounds, 1.8% hits | AID 624297; note: potency is the fitted concentration of half-maximal effect; % of control where 0% means no effect; nearly all actives have a fitted effect of over 55% in size
#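 Image-based read-out: total Hoechst fluorescence of nuclei (405 nm excitation, 500-530 nm emission), with hits raising the fraction of high-intensity nuclei. SW480 colon cells incubated 48 hr with compounds at 37 C.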
# Gal4-VP16 FLuc – Gal4-VP16 reporter inhibition counter-screen. AID 2546. Drosophila S2 Gal4-VP16 UAS-luciferase, luminescence, 20 h. Potency, µM (series often up to 53.6 µM), for the others: at the highest dose activity, negative = inhibition, hits mostly inhibitors. 310,000 compounds, 3.5% hits;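 note: Gal4-VP16 expression switched on by copper sulfate through the metallothionein promoter; potency is the fitted concentration of half-maximal effect; % is set by controls: 0 for no effect and ±100 for the full control effect; nearly all actives have a fitted effect of over 50% in size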
# RORgamma inh – blocks mouse ROR gamma transcriptional activity. P51450. Drosophila S2 Gal4-RORgamma UAS-luciferase reporter, 20 h. Potency, µM (top dose mostly 53.6 µM), for the others: at the top dose activity change, negative = inhibition, hits mostly inhibitors. 310,000 compounds, 5.4% hits. AID 2551; note: potency is the fitted concentration of half-maximal effect; % is set by controls: 0 for no effect and ±100 for the full control effect; nearly all actives have a fitted effect of over 60% in size
# Target sequence (P51450 whole entry, looked up, the tested form may be a part): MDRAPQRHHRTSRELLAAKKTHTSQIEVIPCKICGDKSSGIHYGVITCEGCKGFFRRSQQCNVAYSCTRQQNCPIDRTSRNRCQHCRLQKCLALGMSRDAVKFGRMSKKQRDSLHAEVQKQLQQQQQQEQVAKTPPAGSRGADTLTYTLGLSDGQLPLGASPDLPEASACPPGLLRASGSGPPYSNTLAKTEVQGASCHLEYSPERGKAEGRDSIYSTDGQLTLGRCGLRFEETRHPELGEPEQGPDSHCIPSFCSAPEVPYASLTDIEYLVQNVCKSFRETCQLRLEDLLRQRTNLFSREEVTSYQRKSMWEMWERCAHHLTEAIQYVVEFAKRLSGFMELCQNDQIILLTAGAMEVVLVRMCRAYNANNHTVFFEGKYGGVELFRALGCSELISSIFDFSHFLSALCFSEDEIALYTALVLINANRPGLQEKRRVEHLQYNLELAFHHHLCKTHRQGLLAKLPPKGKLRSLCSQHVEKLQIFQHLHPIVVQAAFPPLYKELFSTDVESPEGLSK
#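 Luciferase reporter read in Schneider cells carrying Gal4-RORγ (mouse) and UAS-Photinus luciferase; cells given compound 1 h before 700 uM copper sulfate induction, then incubated 20 h at ambient temperature.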
# IL-1B inflam inh – inhibitors of inflammasome signaling (IL-1 beta secretion). THP-1 LPS/ATP IL-1B secretion, AlphaLISA, 16 h; active compounds read low. 360,000 compounds, 4.7% hits. AID 743279. activity change, % at 57.5 µM; in the data active = activity change below about -50%; inconclusive = mostly about -30% to -49%; note: % is set by controls: 0 for no effect and ±100 for the full control effect
#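 THP-1 cells pretreated 1 hr with compounds (up to 57.5 uM final), then stimulated with LPS (250 ng/mL final) plus ATP (1.25 mM final); secreted IL-1B measured by AlphaLISA after 16 hr, decreased signal indicating inhibition.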
# MCF10A rerep – induces DNA re-replication in MCF 10a normal breast cells. MCF 10A DNA re-replication, Hoechst nuclear intensity, 48 h. Potency, µM (highest dose often 46.1 µM), for inactives: at the top dose activity, positive = re-replication, hits mostly activators. 350,000 compounds, 2.9% hits. AID 624296; note: potency is the fitted concentration of half-maximal effect; % of control where 0% means no effect; nearly all actives have a fitted effect of over 50% in size
# An asterisk follows results filed as active; ? = inconclusive; / = no result given; [ ] = another dose, or the depositor's remark. An excerpt weighted towards active compounds, which were near 11% of everything screened. Unless noted, calls come from the whole dose curve; as a rule, active = well fitted curve in the direction sought with a large enough effect; inconclusive = small, poorly fitted or top-dose-only effect, or another doubt; inactive = no such curve, though single readings can be large; an effect the other way counts as inactive or inconclusive.
SMILES,SW480 rerep,Gal4-VP16 FLuc,RORgamma inh,IL-1B inflam inh,MCF10A rerep
C#CCOCCOCCOCCNc1nc(N2CCN(C(=O)CCCCCCCCCCNC(=O)[C@@H](CCC(=O)O)n3cc(CCCCCN)nn3)CC2)nc(N2CCN(C(=O)CCCCCCCCCCNC(=O)[C@H](CO)n3cc(CCCCCN)nn3)CC2)n1,-7.6%,/,/,?,20.1%
COc1cccc(Nc2nc(C(N)CCc3ccccc3)cs2)n1 (configuration not stated),/,/,/,-87.0*,/
N#Cc1cccc(NC(=O)N2CC[C@@]3(CCCN(C(=O)c4ccco4)C3)C2)c1,/,8.1%,0.1%,/,/
Cc1nn(-c2ccccc2)c(N2CCCC2)c1/C=N/NC(=O)c1cc(-c2cccnc2)nc2ccccc12,?,?,4.0%,?,13µM*
C=CCN(C(=O)CSC1=NC(=O)CN1C(C)=O)c1nc(C)c(-c2ccccc2)s1,-109.5%,?,12.6µM*,-88.9*,11.6µM*
Cc1cccc(-n2c(C)cc(/C=N/NC(=O)c3ccc(CN4CCOCC4)cc3)c2C)c1,0.0%,-4.4%[0.365 µM],10µM*,3.8,0.3%
c1ccc(C[C@H]2CNCCN2CCCCC2CCCCC2)cc1,?,/,/,-80.2*,29.3%
Cc1nc2ccccn2c1C(=O)N/N=C/c1ccc([N+](=O)[O-])cc1,0.4%,4.9%,6.5%,32.7,1.3%
COC(=O)c1ccc2c(c1)N(Cc1cc(C)ccc1C)C(=O)c1ccccc1S2=O (configuration not stated),?,-2.2%,-16.1%,/,10.7%
Cc1ccccc1OCCNc1cc(N2CCCCC2)ccc1[N+](=O)[O-],0.3%,-10.1%,?,-16.8,23.7%
CC(C)CC(NC(=O)C(NC(=O)C(Cc1ccc(OCc2ccccc2)cc1)NC(=O)OC(C)(C)C)C(C)C)C(N)=O (configuration not stated),-2.6%,12.6µM*,?,21.5,?
O=C1Nc2ccccc2/C1=C\C(=O)c1ccccc1,?,?,12.6µM*,-20.7,?
COCCn1c(=O)c(-c2cc(F)cc(F)c2)nc2cnc(OCc3ccccc3)nc21,/,-10.7%,-1.0%,/,/
Cc1ccc(C)c(C(C)NC(=O)C2CCCC2)c1 (configuration not stated),13.1%,-3.8%,-18.8%,10.1,9.8%
N=C1SC(c2ccccc2)C(=O)N1c1ncc(Cc2ccccc2)s1 (configuration not stated),1.0%,7.94µM*,7.08µM*,4.5,?
CCOC(=O)c1ccc(-c2ccc(-c3cc(=O)oc4cc(OC)c(OC)c(OC)c34)cc2)cc1,74.0%,-6.6%,3.8%,5.6,?
Cc1ccc(CNC(=O)C2CC(c3cccc(F)c3)=NO2)cc1 (configuration not stated),-3.7%,-12.3%,18.8%,12.1,5.8µM*
Cc1noc(C)c1-c1cncnc1Nc1ccccc1,/,14.4%,21.2%,/,/
Cc1cccc(-c2nnc(SCC(=O)N3CCCC3)o2)c1,-20.6%,-3.6%,-29.1%,-10.7,15.8%
CC(C)Cn1c2c(c(O)c(C(=O)Nc3ncccc3O)c1=O)CCCC2,?,14.1µM*,?,20.7,?
COc1cc(OC)nc(Nc2nc(C(N)Cc3ccccc3)cs2)n1 (configuration not stated),/,/,/,0.0,/
CC1CCC(C(=O)O)NC1c1cccc(N2CCCC2=O)c1 (configuration not stated),/,2.0%[10 µM],5.5%[10 µM],/,/
O=C(O)c1cc(N=Nc2ccc(-c3ccc(N=Nc4ccc(O)c(C(=O)O)c4)cc3)cc2)ccc1O,/,-6.8%,7.0%,/,/
Cc1cccnc1NC(=S)Nc1ccc(F)cc1F,-1.8%,?,6.31µM*,-12.1,-35.4%
CC1CN(Cc2cn(C)nc2-c2ccc(Oc3ccccc3)cc2)CCN1C (configuration not stated),-0.2%,-19.9%,-2.5%,-64.4*,?
SMILES,SW480 rerep,Gal4-VP16 FLuc,RORgamma inh,IL-1B inflam inh,MCF10A rerep
CCN(Cc1ccccc1)S(=O)(=O)c1ccc(C(=O)N(CCCN(C)C)c2nc3cc(C)cc(C)c3s2)cc1,-13.8%,/,/,-100.4*,23.1µM*
C=CCN1c2ccccc2[C@]23C[C@@H](C(=O)OC)N(C(=O)c4cc(C)oc4C)C2=NC(C(=O)OC)=C(C(=O)OC)[C@H]13,-6.3%,-1.6%,20.9%,-65.2*,0.2%
CCc1cc2c(=O)n(Cc3ccco3)c(SCC(=O)NCC3CCCO3)nc2s1 (configuration not stated),-2.1%,19.4%,?,-6.1,2.7%
Cc1ccc(-n2c(C)cc(/C=N/NC(=O)c3ccc(CN4CCOCC4)cc3)c2C)cc1,7.7%,?,7.94µM*,-3.9,22.2%
CC(C)(C)c1ccc(C(=O)NC(=S)Nc2nc3c(s2)CCCC3)cc1,?,4.47µM*,1.78µM*,?,?
CCn1c(COc2ccccc2C)nnc1SCC(=O)CC(=O)Nc1ccccc1,1.3%,?,7.08µM*,-1.5,?
